From PubChem BioAssay AID2216 (Broad Institute, 2009)
In all, about 300,000 compounds went through this assay and about 3,300 (1.1%) were called active. About 6% were inconclusive and are not listed. This is one part of a sample in which actives are shown more often than they occur.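 How the source made its calls: active means more than half of the replicate wells show a fall in the fluorescence ratio signal beyond about 16% (limit read from the data, passing the limit was not always enough); inconclusive means exactly half of the replicate wells pass the set limit; inactive means fewer than half of replicates pass the limit.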

system: Ran GTPase (GTP-bound) - importin-beta complex; assay: inhibitors of RanGTP-importin-beta interaction, primary screen, biochemical, FRET, CFP-Ran, YFP-importin-beta, homogeneous (AID 2216); conditions: cell-free CFP-Ran/YFP-importin-beta FRET ratio; stronger effect = higher value; concentration not given here;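 further: 0% = DMSO wells and 100% = Ran loaded with GDP instead of GTP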

| Structure (SMILES) | inhibition |
| --- | --- |
| COc1ccc(C(CNC(=O)c2cccc(NS(=O)(=O)c3ccc(C)c(F)c3)c2)N2CCCC2)cc1 (stereo not given) | -0.978% (inactive) |
| COC(=O)c1cccc(NS(C)(=O)=O)c1 | 3.63% (inactive) |
| O=C(Nc1ccccc1-c1ccccc1)c1cccs1 | 22.1% (active) |
| O=C(CSc1n[nH]c(-c2cccs2)n1)N1CCCCC1 | -0.392% (inactive) |
| CC1CN(C(=S)Nc2ccc(Br)cc2Cl)CC(C)O1 (stereo not given) | -3.05% (inactive) |
| CC(C)(C)c1ccc(C(=O)NCc2ccco2)cc1 | -1.24% (inactive) |
| COC(=O)Cc1[nH]n(-c2nc3ccccc3s2)c(=O)c1C(C)=Nc1ccc(OC)cc1 | -3.75% (inactive) |
| CCCCN1C(N)=NC[C@@H]1Cc1ccccc1 | -2.74% (inactive) |
| Cc1ccnc(NC(=O)c2ccco2)n1 | -1.58% (inactive) |
| OCc1ccc(-c2ccccc2)c(-c2ccccc2)c1 | 3.41% (inactive) |
| C=CCSc1nnc2c(n1)-c1cccc3cccc-2c13 | 6.48% (inactive) |
| Cc1onc(-c2ccccc2Cl)c1C(=O)N(Cc1ccc(N(C)C)cc1)C(C)C | -1.47% (inactive) |
| CCC1=C(C(=O)OC)C(c2cc(OC)ccc2OC)C(C#N)=C(N)O1 (stereo not given) | -4.33% (inactive) |
| Cc1cc(C)c(-c2c(O)c3ccccc3n(C)c2=O)c(C)c1 | -1.11% (inactive) |
| CCn1c2ccccc2c2cc(NC(=O)COC(=O)c3ccccc3Br)ccc21 | -2.01% (inactive) |
| N#C/C(=C/c1ccc(N2CCOCC2)o1)C(=O)N1CCOCC1 | 39.5% (active) |
| CS(=O)(=O)c1ccc(Cl)c(NC(=O)COC(=O)c2ncc(Cl)c(Cl)c2Cl)c1 | -0.161% (inactive) |
| CC(OC(=O)CNC(=O)c1ccco1)C(=O)Nc1ccc(Cl)cn1 (stereo not given) | 0.318% (inactive) |
| CCOC(=O)c1c(NC(=O)NC(C)(C)C)sc2c1CCN(C)C2 | 12% (inactive) |
| Cc1cccn2c(=O)c(/C=C(\C#N)S(=O)(=O)c3ccc(Cl)cc3)c(N3CCC(C(N)=O)CC3)nc12 | 16.6% (active) |

| Structure (SMILES) | inhibition |
| --- | --- |
| O=C1CCc2cc(S(=O)(=O)Nc3ccc(C(F)(F)F)cc3)cc3c2N1CC3 | -3.26% (inactive) |
| OCCCNc1nc(-c2ccccc2)c2cc(Cl)ccc2n1 | 50.7% (active) |
| CC(Oc1ccc(F)cc1)C(=O)Nc1ccccc1C(=O)NC1CC1 (stereo not given) | -6.02% (inactive) |
| CCOc1ccccc1N(CC(=O)Nc1ccccc1C(=O)OC)S(C)(=O)=O | 2.19% (inactive) |
| O=C(c1cn2ccccc2n1)N1CCc2c([nH]c3ccccc23)C1c1ccccn1 (stereo not given) | 3.68% (inactive) |
| CC(C)(C)OC(=O)c1c(N)n(CCCN2CCCC2=O)c2nc3ccccc3nc12 | 41.8% (active) |
| O=C(NCC1CCCO1)c1cc2c([nH]c3ccccc32)c(-c2ccc(F)cc2)n1 (stereo not given) | -5.32% (inactive) |
| COC(=O)c1cc2c(ccn2C)n1C | 21.8% (active) |
| COC(=O)c1ccc(NCC(=O)c2ccccc2)cc1 | 1.3% (inactive) |
| NC(=O)c1c(NC(=O)c2ccccc2)sc2c1CCCC2 | 3.77% (inactive) |
| Cn1nccc1C(=O)NC1CCCc2c1cnn2-c1ccccc1F (stereo not given) | 1.44% (inactive) |
| N#C/C(=C\c1ccc(N2CCOCC2)o1)C(=O)N1CCOCC1 | 56.4% (active) |
| Cc1nn(CC(=O)Nc2ccc(F)cc2)c(=O)c2ccccc12 | 0.000866% (inactive) |
| CC(=O)Nc1ccc(/C=C/C(=O)c2ccccc2)cc1 | -0.329% (inactive) |
| COc1ccccc1/C=C/C(=O)NC(=S)N1CCOCC1 | -1.73% (inactive) |
| COC(=O)c1cc(OC)c(OC)cc1NC(=O)CSc1ccc(C)cc1 | -0.733% (inactive) |
| NC(N)=Nc1nc(-c2ccccc2)c2cc(Cl)ccc2n1 | 4.42% (inactive) |
| CN(C)N1C(N)=C(C#N)C(c2ccc(Br)cc2)C2=C1CCCC2=O (stereo not given) | -0.393% (inactive) |
| CCn1c2ccccc2c2cc(NC(=O)CNC)ccc21 | 18.8% (active) |
| CCN1CCN(CC(=O)Nc2sc3c(c2C#N)CCC3)CC1 | -1.32% (inactive) |

| Structure (SMILES) | inhibition |
| --- | --- |
| CC1CC(C)(C)CC2(C1)NC(=O)N(CC(=O)Nc1nccs1)C2=O (stereo not given) | -1.02% (inactive) |
| CCOc1cc(C(=O)Nc2ccc(S(=O)(=O)Nc3cnc4ccccc4n3)cc2)cc(OCC)c1OCC | 7.91% (inactive) |
| COc1cc(C2C(C(=O)c3ccc(C)o3)=C(O)C(=O)N2CCc2ccccc2)ccc1O (stereo not given) | -0.99% (inactive) |
| Cc1ccc(-n2ncc3c(=O)n(-c4ccc(C)c(C)c4)c(-c4ccco4)nc32)cc1 | -0.295% (inactive) |
| N#CC1=C(N)Oc2c(sc3ccccc23)C1c1ccco1 (stereo not given) | 54.7% (active) |
| COc1ccc(CCNC(=O)C(=O)NCC2CCNCC2)cc1OC | 4.38% (inactive) |
| CCN(CC)c1ccc2cc(C(=O)O)c(=O)oc2c1 | 153% (active) |
| Cc1cccc(NC(=O)c2cccc(S(=O)(=O)N3CCCC3)c2)n1 | 1.93% (inactive) |
| CC1=C(C(=O)Nc2ccccc2)C(c2ccco2)C(C#N)=C(SCC(N)=O)N1 (stereo not given) | -0.887% (inactive) |
| COC(=O)c1sc(NC(=O)c2ccc(OC)cc2OC)nc1C | -3.52% (inactive) |
| Nc1cccc2c1C(=O)N(Cc1nnc(-c3ccccc3Br)o1)C2=O | 35.1% (active) |
| CCC(c1nnc(SCC(=O)NNC(=O)c2ccccc2)n1Cc1ccccc1)N(C)C (stereo not given) | -5.06% (inactive) |
| N#C/C(=C/c1ccc(N2CCCCC2)o1)C(=O)NCCc1c[nH]c2ccccc12 | 36.8% (active) |
| Cc1cc(C(=O)OC(C)C(=O)NC2CCCCC2C)c(C)o1 (stereo not given) | -3.61% (inactive) |
| O=S(=O)(NC1CCCCC1N1CCCCC1)c1ccc(Cl)cc1 (stereo not given) | 2.32% (inactive) |
| Cc1cc(C)cc(NS(=O)(=O)c2ccc(Oc3ncc(C(F)(F)F)cc3Cl)cc2)c1 | 1.58% (inactive) |
| COc1ccc(CNS(=O)(=O)c2cc3c4c(c2)CCN4C(=O)CC3)cc1 | -2.98% (inactive) |
| COc1ccccc1C(=O)NC(CCSC)C(=O)N1CCN(C/C=C/c2ccccc2)CC1 (stereo not given) | 0.266% (inactive) |
| COc1ccc(CCNc2cc(N3CCN(C(=O)c4ccccc4OC)CC3)ccc2[N+](=O)[O-])cc1OC | 3.89% (inactive) |
| O=C(COC(=O)c1ccccn1)NNC(=O)c1ccc([N+](=O)[O-])cc1 | 4.26% (inactive) |
